Compound activity: PubChem BioAssay, National Center for Advancing Translational Sciences (NCATS)
JMJD2A Tudor inh: JMJD2A Tudor domain (human) inhibition; O75164; 4.4% of 390,000 active; AID 504339; Potency, µM (doses to about 114 µM), for inactives: at the highest dose activity change, negative = inhibition, actives largely listed as inhibitors; AlphaScreen JMJD2A-Tudor / H3K4me3 peptide binding; note: potency is the fitted concentration of half-maximal effect; % is set by controls: 0 for no effect and ±100 for the full control effect; nearly all actives have a fitted effect of over 50% in size
Target sequence (O75164 whole entry, looked up, the tested form may be a part): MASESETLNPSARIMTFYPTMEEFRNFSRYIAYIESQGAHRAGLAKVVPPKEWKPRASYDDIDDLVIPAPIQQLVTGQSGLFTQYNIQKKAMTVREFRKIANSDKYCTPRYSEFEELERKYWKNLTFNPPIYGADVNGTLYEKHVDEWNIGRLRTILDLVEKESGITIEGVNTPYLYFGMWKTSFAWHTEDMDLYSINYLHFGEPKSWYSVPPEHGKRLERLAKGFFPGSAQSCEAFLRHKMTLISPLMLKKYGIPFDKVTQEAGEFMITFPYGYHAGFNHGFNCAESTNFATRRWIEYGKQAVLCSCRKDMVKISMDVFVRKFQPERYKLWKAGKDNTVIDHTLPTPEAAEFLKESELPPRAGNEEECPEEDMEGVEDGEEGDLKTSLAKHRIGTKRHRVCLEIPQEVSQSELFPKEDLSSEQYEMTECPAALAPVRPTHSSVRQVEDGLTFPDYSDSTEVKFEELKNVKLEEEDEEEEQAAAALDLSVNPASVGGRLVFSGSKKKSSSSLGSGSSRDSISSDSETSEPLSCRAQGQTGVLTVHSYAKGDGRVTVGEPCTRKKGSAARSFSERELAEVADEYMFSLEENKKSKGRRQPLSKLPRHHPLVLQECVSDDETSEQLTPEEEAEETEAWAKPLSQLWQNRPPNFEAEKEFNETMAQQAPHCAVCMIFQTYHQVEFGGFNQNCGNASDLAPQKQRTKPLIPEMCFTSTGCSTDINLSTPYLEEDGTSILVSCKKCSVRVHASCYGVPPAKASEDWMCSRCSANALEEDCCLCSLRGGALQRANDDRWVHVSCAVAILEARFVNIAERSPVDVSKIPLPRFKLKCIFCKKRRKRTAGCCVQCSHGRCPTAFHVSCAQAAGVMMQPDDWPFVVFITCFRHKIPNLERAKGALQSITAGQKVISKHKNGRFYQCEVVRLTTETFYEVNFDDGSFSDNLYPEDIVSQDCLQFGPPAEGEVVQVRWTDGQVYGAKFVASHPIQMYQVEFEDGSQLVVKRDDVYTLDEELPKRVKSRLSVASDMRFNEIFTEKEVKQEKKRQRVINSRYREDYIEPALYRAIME
PI5P4K alpha inh: PI5P4K alpha (human) kinase inhibition. PI5P4Kalpha enzyme, ADP-Glo luminescence, 60 min; active compounds read low. max response, %. P48426. 1.2% of 330,000 active; active = max response of -50% or lower; inconclusive = between -30% and -50%; inactive = -30% or higher; note: value at the top dose of about 77 µM; % is set by controls: 0 for no effect and ±100 for the full control effect
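Human PI5P4Kalpha with substrate in 0.038 M HEPES pH 7.4, 0.28 mM EGTA, 0.1% CHAPS, 5% DMSO; reaction started with 5 microM ATP (final), 60 min at room temperature. ADP formed read by ADP-Glo luminescence.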
PLK1 PBD inh: blocks phosphopeptide binding to human PLK1 polo-box domain; P53350; Plk1 PBD binding of FITC phosphopeptide, fluorescence polarization; Potency, µM, for the others: max response, negative = inhibition, most hits filed as inhibitors; 2.8% of 360,000 active; AID 720504; note: potency is the fitted concentration of half-maximal effect; series mostly up to about 57 µM; % is set by controls: 0 for no effect and ±100 for the full control effect; nearly all actives have a fitted effect of over 65% in size
BAZ2B inh: BAZ2B (human) inhibition | Q9UIF8 | AlphaScreen BAZ2B-H3K14Ac peptide displacement | Potency, µM (series often up to 114 µM), for the others: top-dose activity change, negative = inhibition, hits mostly inhibitors | 4.4% of 360,000 active | AID 504333; note: potency is the fitted concentration of half-maximal effect; % is set by controls: 0 for no effect and ±100 for the full control effect; nearly all actives have a fitted effect of over 60% in size
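AlphaScreen displacement: compounds (up to 110uM) incubated 30 min at room temperature with a preformed 50 nM BAZ2B/50 nM biotinylated H3K14Ac peptide complex in PBS pH 7.4 with Tween-20. Donor and acceptor beads at 10 ug/mL final added, 20 min light-protected before reading.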
GCN5L2 inh: GCN5L2 (KAT2A) acetyltransferase inhibition | GCN5L2 HAT assay, ThioGlo1 CoA-SH fluorescence | Q92830 | Potency, µM (series often up to 58.9 µM), without a hit: at the highest dose activity change, negative = inhibition, actives largely listed as inhibitors | 0.21% of 390,000 active; note: potency is the fitted concentration of half-maximal effect; % is set by controls: 0 for no effect and ±100 for the full control effect
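Free CoA generated was detected with ThioGlo1 (50uM) fluorescence at Ex340nm/Em540nm, read immediately and after 20 min at room temperature. Enzyme, 20 nM in HEPES pH 7.5 buffer, saw compounds 15 min before adding 75uM H3(1-25) peptide and 70uM acetyl-CoA.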
HP1b chromo inh: HP1-beta chromodomain-methylated histone interaction inhibition. Potency, µM (titrated, usually from 114 µM), for inactives: at the top dose activity change, negative = inhibition, actives largely listed as inhibitors. P83916. 0.56% of 390,000 active. AlphaScreen HP1-beta / biotin-H3K9me3 peptide binding. AID 540317; note: potency is the fitted concentration of half-maximal effect; nearly all actives have a fitted effect of over 70% in size
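Compound inhibition of the preformed complex between 50 nM HP1-beta and 50 nM biotinylated H3K9me3 peptide was read by AlphaScreen. Buffer was PBS pH 7.4 with 0.01% Tween-20. Incubations ran 30 min at room temperature, with 10 ug/mL donor/acceptor beads.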
Numbers without * were called inactive; ? = inconclusive; . = not tested or not shown; [ ] = another dose, or the depositor's remark. Shown are actives, neighbours in structure and some others; about 7% of the full set was active somewhere. Unless noted, calls come from the whole dose curve; as a rule, active = well fitted curve in the direction sought with a large enough effect; inconclusive = small, poorly fitted or top-dose-only effect, or another doubt; inactive = no such curve, though single readings can be large; an effect the other way counts as inactive or inconclusive.

SMILES | JMJD2A Tudor inh | PI5P4K alpha inh | PLK1 PBD inh | BAZ2B inh | GCN5L2 inh | HP1b chromo inh
CC(C)NCC(O)COCCOc1ccc(Cl)cc1 (centres undefined) | -19% | 0 | -5% | -11% | 2% | 14%
CCCCCCCCN1C(=O)[C@H](CC(=O)NCc2cccc(C(F)(F)F)c2)C[C@@]2(C(=O)OC)CC(C)(C)CC=C12 | . | 28 | -8% | . | . | .
Cc1ccc(-c2n[nH]c(=O)c3ccccc23)cc1S(=O)(=O)NCC1CCCO1 (centres undefined) | 1% | -10 | -2% | -14% | 1% | 15%
Cc1ccc(C(C2=C(O)CC(C)(C)CC2=O)C2C(=O)CC(C)(C)CC2=O)o1 (centres undefined) | -8% | -11 | 6µM* | -31% | 3% | 61%
CCN(CC)C(=O)C1CCN(CC2CC=CCC2)CC1 (centres undefined) | 6.3µM* | 2 | -3% | 56µM* | 2% | -58%
O=C(CCS(=O)(=O)c1ccc(Br)cc1)Nc1ccc(F)cc1F | 9% | . | . | 10% | -5% | 33%
CCOC(=O)C1CCN(Cc2ccc(OC)c(C)c2OC)CC1 | 1.1µM* | -1 | -9% | 50µM* | 2% | ?
COc1cccc(CCNC(=O)CCc2nnc(Cc3cc(OC)ccc3OC)o2)c1 | 2% | -5 | 1% | 4% | -6% | 19%
Cc1nc2c(C)cccn2c1/C(O)=C1\C(=O)C(=O)N(CCN(C)C)C1c1ccco1 (centres undefined) | 22µM* | 2 | -5% | 0% | -2% | 17%
COc1ccc(-n2c(CCc3ccccc3)nnc2SCC(=O)c2ccccc2)cc1 | -35% | ? | -3% | -37% | -8% | 0%
Cn1nc(C(C)(C)C)cc1N1C(=O)CCC1(C)C(=O)Nc1ccc2ccccc2c1 (centres undefined) | . | 8 | 1% | . | . | .
Cc1[nH]c(=O)[nH]c(=S)c1C(=O)Nc1ccc(Cl)c(Cl)c1 | 8.9µM* | ? | -2% | . | . | -42%
CCc1cc(OCCOCCN(C)C)ccc1Cl | 2.2µM* | 11 | 1% | ? | -4% | ?
Cc1ccc2c(c1)c(=O)c1c3n2CCN(C(=O)CCl)C3CC1 (centres undefined) | ? | -22 | ? | 40µM* | -10% | -9%
O=S(=O)([N-]c1nc2ccccc2nc1-[n+]1ccccc1)c1ccc(F)cc1 | -6% | 7 | -23% | -20% | -4% | 33%
Cc1ccc(N2CCN(CC(O)COc3cccc4ccccc34)CC2)cc1 (centres undefined) | 45µM* | -3 | -12% | 35µM* | 4% | ?
O=C(NCC(=O)N1CCN(Cc2ccccc2)CC1)c1cc(Cl)cc([N+](=O)[O-])c1 | -11% | 3 | -13% | . | -2% | 41%
CN(C(=O)CC(=O)Nc1ccc2nc3n(c(=O)c2c1)CCCCC3)c1ccccc1F | -8% | . | . | -1% | -5% | 18%
Cc1cc2c(s1)c1cnn(Cc3c(F)ccc(Cl)c3F)c(=O)c1n2C | -30% | . | . | . | . | .
O=C1CCN(Cc2ccccc2)CCN1CCOc1ccccc1 | -10% | 0 | 1% | -25% | -6% | 28%
Cn1cc(SCC(=O)Nc2nccs2)c2ccccc21 | -24% | -5 | -18% | -2% | -25% | 15%
O=C(NCc1ccccn1)c1cc(S(=O)(=O)N2CCCCC2)ccc1Cl | -9% | 5 | -6% | -4% | -2% | 36%
COc1ccc(NC(=O)CC2CC3CCC2C3)cc1S(=O)(=O)N1CCOCC1 (centres undefined) | -19% | 12 | -6% | . | -1% | 24%
Cc1ccc(S(=O)(=O)NCCC(=O)NNc2c(F)c(F)cc(F)c2F)cc1 | -13% | 1 | -16% | . | -3% | 45%
O=C(COC(=O)/C=C/c1ccc(Br)o1)Nc1ccccc1F | . | . | . | 56µM* | -9% | .
SMILES | JMJD2A Tudor inh | PI5P4K alpha inh | PLK1 PBD inh | BAZ2B inh | GCN5L2 inh | HP1b chromo inh
CN1CCN(CCCCOc2ccccc2C=O)CC1 | 4µM* | 7 | -12% | 22µM* | -1% | ?
CCOc1ccc(-c2nnc(-c3cccs3)o2)cc1OCC | ? | -13 | 19µM* | 1% | -14% | -6%
O=C(NCc1ccc2c(c1)OCO2)C(=O)NCC1CCCO1 (centres undefined) | -5% | 1 | -20% | 0% | -5% | 39%
Fc1ccc(OCCCCCn2ccnc2)cc1 | -18% | -1 | -9% | -26% | -1% | 18%
CCCCCCCCc1ccc(-c2ccc(C(=O)O)cc2)cc1 | . | . | . | . | 20µM* | .
COc1ccc(C(=O)O)cc1S(=O)(=O)NC(C)(C)C | -1%[11.4 µM] | -13 | 24µM* | -22% | -2% | 0%
C#CCOCCOCCOCCNc1nc(N2CCN(C(=O)[C@H]([C@@H](C)CC)n3cc([C@@H](N)Cc4ccc(O)cc4)nn3)CC2)nc(N2CCN(C(=O)[C@H](CCCCN)n3cc([C@@H](N)CC(C)C)nn3)CC2)n1 | . | . | . | 79µM* | -5% | .
Cc1ccc(S(=O)(=O)N(Cc2ccccc2)Cc2ccco2)cc1 | 5% | -1 | -9% | 43% | -14% | 73%
Cc1cc2oc(C(=O)N(Cc3ccc(N(C)C)cc3)CC3CCCO3)c(C)c2cc1Cl (centres undefined) | 22µM* | . | . | 14µM* | -7% | -21%
COc1cc(S(C)=O)ccc1-c1nc2ncccc2[nH]1 (centres undefined) | -11% | 1 | 0% | 9% | -8% | 48%
Cc1cc2nc(-c3cccc(Cl)c3)c(Cc3cccc(Cl)c3)n2c(C)c1Br | . | 0 | -9% | . | . | .
CCOC(=O)C(=O)Nc1nnc(C2CCCCC2)s1 | -8% | -25 | 24µM* | -14% | -3% | -10%
COc1ccc(N2CCN(C(=O)c3cccc(S(=O)(=O)N4CCc5ccccc54)c3)CC2)cc1 | 40µM* | 1 | -4% | . | -10% | ?
c1ccc(-c2cn(C[C@H]3CC[C@H](Cn4cc(-c5ccccn5)nn4)O3)nn2)nc1 | 0.89µM* | -7 | -29% | 0.79µM* | 1% | -2%
CC(=O)NNC(=O)c1sc(=S)n2c1[nH]c(=O)c1sccc12 | 79µM* | 188 | 21µM* | -23% | -4% | ?
O=C(O)C(Cc1ccccc1)n1cccc1 (centres undefined) | -10%[11.4 µM] | -9 | ? | -36% | -11% | 6%
CC(Oc1ccccc1)C(=O)NNC(=O)c1ccccn1 (centres undefined) | -25% | -5 | -2% | -13% | -6% | 47%
Cc1cc(C)cc(Cn2cc(CN3CC(N4CCN(CCN(C)C)CC4)CS3(=O)=O)nn2)c1 (centres undefined) | . | -2 | -4% | . | . | .
Cn1c(SCC(=O)NNC(=O)Cc2ccccc2)nc2ccccc2c1=O | 22µM* | ? | 3.4µM* | -7% | -5% | -11%
